Values joined by “and” are separate entries in the source; they are usually repeats but may differ in a detail not shown here. Equal values may be shown once. Compounds without any hit were thinned out: in the full panel of roughly 83,000, 20% have a hit.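 Compound tested at a single concentration for 48 hours in 96-well plates; a percent growth value below 10 was scored as active.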 A number with no mark means an inactive call. Active and inactive are the calls of the source.

The test concerns MDA-MB-468 breast. The experiment in a line: NCI-60 one-dose screen, 48 h (100 = growth as untreated, 0 = no growth, -100 = all killed). Conditions: 10 µM unless noted.
Consider `Cc1nc2ccccc2c(C(=O)O)c1O`, for which the growth is 99.9%.

As for `Clc1ccc(-c2nnc(Cn3ccnc3)o2)cc1`, the growth is 104%.

With `CCOC(=O)c1c(C)c2c(n1C)CSc1cc(C(=O)c3ccccc3)c(=O)[nH]c1-2`, the growth is 96.6% [100 µM].

For `CCOC(=O)C(Cc1ccc(OC)cc1)C(=O)OCC`, the growth is 55.3%.

`Brc1ccc(-c2nc3ccccc3s2)cc1`: the growth was 93%.

Turning to `COc1cc(OC)cc(-c2n/c(=C\c3c(O)[nH]c4ccc(OC)cc34)cc3c2=Nc2ccccc2-3)c1`, the growth was 88.4%.

Consider `O=C1C(Cl)=C(N/N=c2/[nH][nH]/c(=N/NC3=C(Cl)C(=O)c4ccccc4C3=O)c3ccccc23)C(=O)c2ccccc21`, for which the growth is 62.9%.

For the compound `COC(=O)/C=C1\SC(=Nc2cccc(OC)c2)N(CCc2c[nH]c3ccccc23)C1=O`, the growth was 64%.

As to `N#C/C(=C\c1ccc(Cl)cc1Cl)C(=O)Nc1ncc(Cc2ccc(Cl)c(Cl)c2)s1`, the growth is 88.6%.

`NC(=O)c1c(NC(=O)COC(=O)Cc2ccccc2F)sc2c1CCC2`: the growth is 112%.

Take `Cc1ccc(S(=O)(=O)NCN2C(=O)c3ccccc3C2=O)cc1`: the growth is 93.6%.

As for `CNc1nc(C)c(-c2nc(Nc3cccc(S(N)(=O)=O)c3)ncc2F)s1`, the growth is -38.3% (active).

`O=C(CSc1nnc(-c2ccc(NC(=O)c3cccnc3)cc2)o1)Nc1cccc(Br)c1`: the growth is 97.3%.

For the compound `C#Cc1cccc(Nc2ncnc3cc(OCCOC)c(OCCOC)cc23)c1`, the growth is -4.78% (active).

Regarding `O=C(CN1CCCCC1)Nc1ccc2oc(=O)ccc2c1`, the growth is 107%.

In the case of `COc1ccc2nc3ccccc3c(NCc3ccc(C)cc3)c2c1`, the growth was -18.6% (active).

With `Nc1ncnc2c1C(c1ccc(Br)cc1)c1sc3c(F)cccc3c1O2` (stereo not given), the growth was 103%.

As to `CCc1nc2cc(/C=C/C(=O)NO)ccc2c(=O)n1CCc1ccc(F)cc1`, the growth was -11.6% (active).

On to `CC(C)(C)NC(=O)C(OC(=O)C1CCc2cc(F)ccc2O1)c1ccccc1Cl` (stereo not given), for which the growth was 105%.

Take `C#CCn1cc(/C=N/Nc2nc(-c3ccc(Br)cc3)cs2)c2ccccc21`: the growth was 105%.

For the compound `CC1C(/C=N/NC(N)=S)C(C#N)(C#N)C1(C#N)C#N` (stereo not given), the growth was 113%.

Turning to `COc1ccc2[nH]cc(-c3nc(-c4cn(C)c5c(Cl)nccc45)cs3)c2c1`, the growth is 18.1%.

Consider `O=c1cc(-c2ccccc2)[nH]c2ccccc12`, for which the growth is 59.5%.

On to `OCCN1CCN(CCO)CC1`, for which the growth is 107% and 103% and 105%.

In the case of `Nc1c(C(=O)Nc2ccccc2)sc2nc3c(cc12)CN(CCc1ccccc1)CC3`, the growth was 107%.

Consider `Cc1ccc(N2CCN(C(=S)c3cccs3)CC2)cc1`, for which the growth was 88.7%.

Turning to `CC(=O)OC[C@]1(C)C=C2C(=O)[C@](C)(O)C3(CC3)C(C)=C2[C@H]1OC(C)=O`, the growth is 21.6%.

As for `OC(c1ccccc1)C(NCc1ccccc1)c1ccccc1` (stereo not given), the growth is 95.4%.

With `COc1ccc(/C=C/C(=O)Nc2ncnc3nc[nH]c23)cc1`, the growth was 95.3%.

Take `CCOC(=O)c1c(C(F)(F)F)n([O-])c2ccc(Cl)cc2[n+]1=O`: the growth is -55.3% (active).

Consider `C=C1C(=O)O[C@H]2[C@H]1CC/C(CNC(=O)/C=C/c1ccc(Cl)cc1Cl)=C\CC[C@@]1(C)O[C@@H]21`, for which the growth was -89.2% (active).

For `O=C1Nc2ccc(Br)cc2C12CC(c1ccccc1)=NN2` (stereo not given), the growth was 48.6%.

In the case of `CC(C)NC(=O)OCC#CCOC(=O)NC(C)C`, the growth was 99.9%.

For `NNC(=O)c1ccccc1N`, the growth is 94.8%.

For `C=C(CN1CC=CCC1)[C@@H]1CC[C@]2(C(=O)OC)CC[C@]3(C)[C@H](CC[C@@H]4[C@@]5(C)CC[C@H](OC(C)=O)C(C)(C)[C@@H]5CC[C@]43C)[C@@H]12`, the growth was 55.6%.

`O=C(Oc1cccc(OC(=O)c2ccccc2)c1)c1ccccc1`: the growth is 110% and 101%.

Regarding `CCOc1ccc2c(c1)c(C)cc(C)[n+]2CC`, the growth is 9.85% (active).

In the case of `Cc1ccc(C(=O)Nc2ccc(CN3CCN(C)CC3)c(C(F)(F)F)c2)cc1C#Cc1cnc(N)cc1C#N`, the growth is -63.8% (active).

As for `CCN1C(=O)N(CC)C2C1NN=c1s/c(=C\c3cccc(F)c3)c(=O)n12` (stereo not given), the growth was -21.8% (active).

`CC(C)(C)c1ccc(C(=O)Nc2sc3c(c2C(N)=O)CCC(O)C3)cc1` (stereo not given): the growth is 32.3%.

For the origin of these results see PubChem BioAssay (NCI).
